Measurements reported in PubChem BioAssay (NCATS).
Several values for one entry are separate records, joined by “and”; a condition that tells them apart may be missing. Equal values may be shown once. Records with an inconclusive call do not appear. A number with no mark means an inactive call. Activity calls are given as the source filed them. Calls follow the shape of the dose curve; as a rule, active = well fitted curve in the direction sought with a large enough effect; inconclusive = small, poorly fitted or top-dose-only effect, or another doubt; inactive = no such curve, though single readings can be large; an effect the other way counts as inactive or inconclusive.

Key:
[1] = target: Cellular tumor antigen p53 (Homo sapiens) (UniProt P04637); assay: Primary qHTS for small molecule compounds that upregulate eGFP-tagged delta133p53alpha (in N-terminal) cells. (AID 2060322); conditions: NCI-H358 eGFP-delta133p53alpha fluorescence, 24 h; activation: hits give high values; also: nearly all actives have a fitted effect of over 75% in size; also: potency is read from the fitted curve at half-maximal effect;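 as to activation: series mostly up to about 56 µM; 0% = DMSO vehicle and 100% = reference activator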
Chain of Cellular tumor antigen p53 (Homo sapiens) (P04637 whole entry, looked up): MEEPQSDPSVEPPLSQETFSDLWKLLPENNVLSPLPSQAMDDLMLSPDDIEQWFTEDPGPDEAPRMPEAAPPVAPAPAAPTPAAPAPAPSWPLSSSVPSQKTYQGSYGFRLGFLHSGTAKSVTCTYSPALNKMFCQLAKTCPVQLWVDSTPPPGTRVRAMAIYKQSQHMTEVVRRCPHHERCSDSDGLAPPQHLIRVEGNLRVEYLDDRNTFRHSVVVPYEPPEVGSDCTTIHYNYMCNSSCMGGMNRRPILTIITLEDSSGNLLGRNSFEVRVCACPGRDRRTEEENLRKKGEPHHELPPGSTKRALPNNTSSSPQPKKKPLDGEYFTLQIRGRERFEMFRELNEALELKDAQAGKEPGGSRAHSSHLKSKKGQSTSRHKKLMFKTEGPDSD
How it was run: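 NCI-H358 cells pre-induced 24 h with 10 ng/ml doxycycline to express N-terminal eGFP-delta133p53alpha, then dosed 24 h at 37C without doxycycline; fixed, Hoechst-stained, GFP intensity by laser scanning cytometry, normalized to DMSO (0%) and 57.5 uM 5-azacytidine (100%).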

[2] = target: Aldehyde dehydrogenase, mitochondrial (Homo sapiens) (UniProt P05091); assay: qHTS for Inhibitors of the Aldehyde Dehydrogenase Family (ALDH2) Primary screen (AID 2061308);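 also: plate controls were vehicle for no effect and reference inhibitor for full effect; nearly all actives have a fitted effect of over 55% in size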
[3] = target: Retinaldehyde dehydrogenase 3 (Homo sapiens) (UniProt P47895); assay: qHTS for Inhibitors of the Aldehyde Dehydrogenase Family (ALDH1A3) Primary screen (AID 2061315);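 also: plate controls were DMSO vehicle for no effect and reference inhibitor for full effect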
[4] = BET inhibitor-based combinations targeting novel dependencies in MECOM-rearranged (r) AML: SET-2 cell line (AID 2202231); conditions: SET-2 AML cells viability, CellTiter-Glo luminescence, 48 h; viability: hits give low values, concentration not given here; also: nearly all actives have a fitted effect of over 35% in size; also: potency is read from the fitted curve at half-maximal effect;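 as to viability: plate controls were DMSO treated cells for no effect and wells without cells for full effect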
How it was run: (§1)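 Each compound was tested at eleven concentrations on cells seeded at 500/well. After two days' incubation, ATP-based luminescence reported viability; responses relative to DMSO and blank wells yielded AUC and cell-line-centred Z-AUC.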

[5] = BET inhibitor-based combinations targeting novel dependencies in MECOM-rearranged (r) AML: OCI-AML3 cell line (AID 2202232); conditions: Potency: OCI-AML3 viability; also: nearly all actives have a fitted effect of over 35% in size; also: potency is read from the fitted curve at half-maximal effect
How it was run: as §1

[6] = BET inhibitor-based combinations targeting novel dependencies in MECOM-rearranged (r) AML: MV-4-11 cell line (AID 2202233); also: nearly all actives have a fitted effect of over 45% in size; also: potency is read from the fitted curve at half-maximal effect
How it was run: (§2)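 First, 500 cells per well were seeded; next, drugs were pinned as 11-point doses; then plates sat 48 hr in the incubator; finally CellTiter-Glo was added and luminescence read, with AUC and Z-AUC computed.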

[7] = BET inhibitor-based combinations targeting novel dependencies in MECOM-rearranged (r) AML: HNT-34 cell line (AID 2202234); also: nearly all actives have a fitted effect of over 35% in size; also: potency is read from the fitted curve at half-maximal effect
How it was run: as §2

[8] = BET inhibitor-based combinations targeting novel dependencies in MECOM-rearranged (r) AML: UCSD-AML1 cell line (AID 2202235); also: nearly all actives have a fitted effect of over 40% in size; also: potency is read from the fitted curve at half-maximal effect
How it was run: as §2

[9] = BET inhibitor-based combinations targeting novel dependencies in MECOM-rearranged (r) AML: AML-191 cell line (AID 2202236; also: nearly all actives have a fitted effect of over 35% in size; also: potency is read from the fitted curve at half-maximal effect)
How it was run: as §1

[10] = BET inhibitor-based combinations targeting novel dependencies in MECOM-rearranged (r) AML: AML-194 cell line (AID 2202237; also: nearly all actives have a fitted effect of over 40% in size; also: potency is read from the fitted curve at half-maximal effect)
How it was run: as §1

[11] = target: Aldehyde dehydrogenase 1A1 (Homo sapiens) (UniProt P00352); assay: qHTS for Inhibitors of the Aldehyde Dehydrogenase Family (ALDH1A1) Confirmatory screens (AID 2061316); also: potency is read from the fitted curve at half-maximal effect; nearly all actives have a fitted effect of over 65% in size

Row | SMILES | activation [1] | Potency [2] | Potency [3] | Potency [1] | Potency [4] | Potency [5] | Potency [6] | Potency [7] | Potency [8] | Potency [9] | Potency [10] | viability [4] | Potency [11]
1 | Cc1csc(NC(=O)c2ccc(COc3cccc(Cl)c3)o2)n1 | -9.67% | inactive | inactive |  |  |  |  |  |  |  |  |  | 
2 | CCCC(=O)NCCc1csc(-c2ccc(Cl)cc2)n1 | 1% | inactive | inactive |  |  |  |  |  |  |  |  |  | 
3 | Cc1ccc(-c2ccc3ncc4c(c3n2)n(C2CCN(C(=O)[C@H](C)O)CC2)c(=O)n4C)cn1 |  | inactive | inactive | 12 µM (active) | 0.166 µM (active) | 0.296 µM (active) | 0.209 µM (active) | 0.263 µM (active) | 0.0934 µM (active) | 0.166 µM (active) | 0.417 µM (active) |  | 
4 | COCCCc1sc(-c2ccccc2)nc1C(=O)Nc1ccccc1-c1nc2cc(CN3CCCC3)cnc2s1 | -4.33% | inactive | inactive |  |  | 9.1 µM (active) |  |  |  |  |  | 121% | 
5 | C[C@H](O)[C@H](O)[C@H]1CNc2nc(N)[nH]c(=O)c2N1 | 10.3% | inactive | inactive |  |  |  |  |  |  |  |  |  | 12.7 µM (active)
6 | Cc1[nH]c2ccc(F)cc2c1-c1nc2c3cccnc3c3ncccc3c2[nH]1 | -1% | inactive | inactive |  | 2.7 µM (active) | 0.679 µM (active) | 0.605 µM (active) | 0.679 µM (active) | 0.679 µM (active) | 0.539 µM (active) | 0.762 µM (active) |  | 
7 | O=C(Nc1ccccc1-c1cn2c(CN3CCNCC3)csc2n1)c1cnc2ccccc2n1 | -29.5% | inactive | inactive |  | 8.33 µM (active) | 20.9 µM (active) | 5.25 µM (active) | 20.9 µM (active) | 8.33 µM (active) | 7.42 µM (active) | 8.33 µM (active) |  | 
8 | Nc1ccn([C@@H]2O[C@H](CO)[C@@H](O)C2(F)F)c(=O)n1 | -26.8% and -6.68% | inactive | inactive |  | 0.0235 µM (active) | 0.0105 µM (active) | 0.0059 µM (active) | 0.0372 µM (active) | 0.0186 µM (active) | 0.0132 µM (active) | 0.0209 µM (active) |  | 
9 | Cn1c2cc(S(C)=O)sc2c2cnn(Cc3cccc(N)c3)c(=O)c21 (stereo not given) | 15.5% | inactive | inactive |  |  | inactive | inactive | inactive | inactive | inactive | inactive | 104% | 
10 | Cc1ccc(C(N)=O)cc1Nc1nccc(-c2cn(C(C)C)c3cnccc23)n1 |  | inactive | inactive | 10.9 µM (active) | 7.42 µM (active) | 7.42 µM (active) | 0.0833 µM (active) | 2.95 µM (active) | 4.68 µM (active) | 5.25 µM (active) | 8.33 µM (active) |  | 
11 | Nc1ccn(C2CO[C@H](CO)O2)c(=O)n1 (stereo not given in full) | -4.75% | inactive | inactive |  |  | inactive | inactive | inactive | inactive | inactive | inactive | 113% | 
12 | CN(C)C/C=C/C(=O)Nc1ccc(C(=O)Nc2cccc(Nc3ncc(Cl)c(-c4c[nH]c5ccccc45)n3)c2)cc1 |  | inactive | inactive | 269 nM (active) and 343 nM (active) | 0.662 µM (active) | 0.0833 µM (active) | 0.0468 µM (active) | 0.118 µM (active) | 0.132 µM (active) | 0.235 µM (active) | 0.296 µM (active) |  | 
13 | O=C(c1ccc(Nc2nccc(-c3cc4ccccc4s3)n2)cc1)N1CCC(N2CCCC2)CC1 | -33.3% | inactive | inactive |  | 6.61 µM (active) | 18.6 µM (active) | 1.86 µM (active) | 5.25 µM (active) | 3.32 µM (active) | 7.42 µM (active) | 7.42 µM (active) |  | 
14 | COc1cc2ncnc(Nc3ccc(F)c(Cl)c3)c2cc1NC(=O)/C=C/CN1CCCCC1 |  | inactive | inactive | 9.53 µM (active) | 8.33 µM (active) | 5.9 µM (active) | 2.95 µM (active) | 3.72 µM (active) | 8.33 µM (active) | 7.42 µM (active) | 8.33 µM (active) |  | 
15 | COc1cc2c(Nc3ccc(NC(=O)c4ccccc4)cc3)ncnc2cc1OCCCN1CCOCC1 | 32.6% | inactive | inactive |  | 26.3 µM (active) | 18.6 µM (active) | 1.66 µM (active) | 1.32 µM (active) | inactive | 20.9 µM (active) | 23.5 µM (active) |  | 
16 | C1Cc2[nH]nc(-c3nn[nH]n3)c2C1 | 0.623% and -10.5% | inactive | inactive |  |  | inactive | inactive | inactive | inactive | inactive | inactive | 120% | 
17 | CC(C)CC(=O)Nc1n[nH]c2c1CN(C(=O)C1CCN(C)CC1)C2(C)C |  | inactive | inactive | 6.11 µM (active) and 4.78 µM (active) | 10.5 µM (active) | 1.32 µM (active) | 0.372 µM (active) | 2.35 µM (active) | 2.35 µM (active) | 5.9 µM (active) | 5.9 µM (active) |  | 
